# What was measured:
# Conditions in all cases: concentration: 1 μM, replicates: in singlicate; n = 1
# EIF2AK1 = system: EIF2AK1
# EPHA1 = system: EPHA1
# EPHA2 = system: EPHA2
# EPHA3 = system: EPHA3
# EPHA4 = system: EPHA4
# EPHA5 = system: EPHA5
# EPHA6 = system: EPHA6
# EPHA7 = system: EPHA7
# EPHA8 = system: EPHA8
# EPHB1 = system: EPHB1
# 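Note: KINOMEscan kinase panel screen.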
SMILES,%Inh (EIF2AK1) [%],%Inh (EPHA1) [%],%Inh (EPHA2) [%],%Inh (EPHA3) [%],%Inh (EPHA4) [%],%Inh (EPHA5) [%],%Inh (EPHA6) [%],%Inh (EPHA7) [%],%Inh (EPHA8) [%],%Inh (EPHB1) [%]
COc1ccc(NC(=O)c2ccc(-c3cc(-c4nnc(C)o4)ccc3C)cc2)cc1 [GW595885],0,8,7,0,7,0,0,0,6,0
CC(C)(C)OC(=O)NC1CCCN(c2cc(-c3ccc4c(N)n[nH]c4c3)nc(N)n2)C1 (stereo not shown) [GSK2286096],4,8,11,0,14,0,9,0,6,10
NC(=O)c1sc(-n2cnc3ccccc32)cc1OCc1ccccc1F [GSK1024306],0,2,0,5,0,0,0,0,19,0
CSc1ccc(NC2=C(c3ccccc3Cl)C(=O)NC2=O)cc1 [SB-342411],0,2,27,16,7,0,0,6,14,9
O=c1cc(N2CCOCC2)nc2n(Cc3cccc(Cl)c3)ccn12 [GSK2296823],7,17,14,82,20,0,19,7,17,8
CN1CCC(n2cnc(-c3ccc(F)cc3)c2-c2ccnc(NC3CCNCC3)n2)CC1 [SB-229482],0,0,5,18,7,5,5,0,0,0
Cc1cc(N2CCC(NS(=O)(=O)c3ccc(F)cc3)CC2)nc(Nc2cccc(C#N)c2)n1.O=C(O)C(F)(F)F [GSK1653537],0,1,0,0,7,0,5,6,19,15
COc1ccc(NC(=O)Nc2ccc(C)c(-c3ccc(C(=O)Nc4ccncc4)cc3)c2)cc1 [GSK1398475],0,6,8,13,1,0,11,4,14,13
COC(=O)c1c(-c2ccccc2)c2cc(Cl)ccc2c(=O)n1Cc1ccc(S(C)(=O)=O)cc1,10,0,8,6,20,4,34,1,7,6
COc1ccc(Nc2nccc(N3CCC(NC(=O)Nc4ccc5c(c4)OCO5)C3)n2)cc1 (stereo not shown) [GSK1379745],0,8,0,0,11,0,19,7,20,4
COc1cc2ncnc(Nc3ccc(OCc4ccccc4Br)c(Cl)c3)c2cc1OC.Cl [GI261590],0,8,14,0,3,15,7,4,17,12
Clc1ccc(-c2cc(-c3c[nH]nc3-c3ccccn3)ccn2)cc1 [GW681251],0,0,8,0,2,0,10,0,0,7
COC(=O)c1cccc(NC(=O)NCCNc2ccnc(Nc3ccc(F)cc3)n2)c1 [GSK1379883],0,5,32,0,7,0,20,3,9,4
COc1ccc(Nc2nccc(N3CCC(NC(=O)c4cccc(NC(C)=O)c4)C3)n2)cc1 (stereo not shown) [GSK1379732],0,0,20,1,0,0,0,0,0,1
c1ccc(-c2ccc3c(-c4ccnc(Nc5ccc6c(c5)OCCO6)n4)cnn3n2)cc1 [GW818941],0,7,18,0,21,0,12,14,17,18
Nc1nc(-c2ccc3c(N)n[nH]c3c2)cc(N2CCC[C@@H](C(=O)Nc3ccccc3)C2)n1.O=C(O)C(F)(F)F.O=C(O)C(F)(F)F [GSK2288359],1,17,0,0,4,0,0,3,3,21
Fc1cccc(COc2ccc(Nc3ncnc4nn5ccccc5c34)cc2Cl)c1 [GW689066],0,11,12,0,0,0,9,0,0,4

SMILES,%Inh (EIF2AK1) [%],%Inh (EPHA1) [%],%Inh (EPHA2) [%],%Inh (EPHA3) [%],%Inh (EPHA4) [%],%Inh (EPHA5) [%],%Inh (EPHA6) [%],%Inh (EPHA7) [%],%Inh (EPHA8) [%],%Inh (EPHB1) [%]
O=C(NCCCN1CCCC1=O)c1cnc(NCc2cc(Cl)ccc2Cl)nc1NC1CCNCC1,0,9,2,0,0,2,0,0,0,7
Cc1ccc(C)c(NC(=O)NCCNc2ccnc(Nc3ccc(F)cc3)n2)c1 [GSK1379878],0,6,11,0,0,0,0,0,3,0
CC(C)(C)c1ccc(-n2cnc3c(N)ncnc32)cc1 [SKF-97263],0,14,23,0,27,0,28,8,16,3
O=C(Nc1n[nH]c2nc(-c3ccco3)c(Br)cc12)c1ccc(CN2CCCC2)cc1.O=C(O)[C@H](O)[C@@H](O)C(=O)O [SB-742352],0,3,0,0,100,0,100,0,7,6
CSc1nn2c(=O)cc(N3CCOCC3)nc2n1Cc1cccc(Cl)c1Cl [GSK2347225],2,1,11,15,8,1,3,12,15,29
CS(=O)(=O)CCNCc1ccc(-c2ccc3ncnc(Nc4ccc(OCc5ccccc5)c(Cl)c4)c3c2)o1.Cl [GW574783],0,3,1,0,13,0,15,0,8,3
FC(F)(F)c1cc(Nc2nccc(-c3c(-c4ccc(Cl)cc4)nn4ncccc34)n2)ccc1Cl [GW829351],0,0,0,0,4,0,0,0,3,0
N#Cc1ccc(Oc2ccc(Nc3ncnc4cc[nH]c34)cc2Cl)cc1,5,1,0,0,23,0,23,2,1,5
Oc1ccc2ncnc(Nc3ccc(OCc4ccccc4)cc3)c2c1 [GI262866],0,11,0,0,6,0,16,3,14,14
CCn1c(-c2ccncc2)nc2cnccc21 [SB-735216],19,23,5,99.1,10,0,16,0,14,0
CNc1nccc(-c2c(-c3ccc(F)cc3)ncn2CCCN2CCOCC2)n1 [SB-222516],12,14,0,0,0,0,0,21,25,17
Cc1ccc(NC(=O)c2cccc(C#N)c2)cc1-c1ccc(C(=O)Nc2ccncc2)cc1 [GSK1398463],7,12,30,13,43,0,34,12,46,22
CNc1nccc(-c2c(-c3ccc(F)cc3)ncn2C2CCN(C)CC2)n1 [SB-222903],0,0,0,2,1,0,0,0,0,9
Fc1cccc(COc2ccc(Nc3ncnc4sc(-c5ccc[nH]5)cc34)cc2Cl)c1 [GW707818],0,0,0,18,0,0,0,0,4,1
Nc1nccc2scc(-c3ccc4c(c3)CCN4C(=O)Cc3cc(F)ccc3F)c12 [GSK2587663],0,11,17,0,12,0,25,6,20,7
Nc1nc(-c2cccnc2)c(-c2ccnc3ccccc23)s1 [GW684083],0,0,21,12,4,0,8,0,9,6
Cn1ccc2ncnc(Nc3ccc(Oc4cccc(Cl)c4)c(Cl)c3)c21,0,0,5,13,0,21,21,94.1,86,15

# Source: publication PMC5540273 (PLoS ONE, 2017)
